DT40 TDP1 no CPT: qHTS for Inhibitors of human tyrosyl-DNA phosphodiesterase 1 (TDP1): qHTS in cells in absence of CPT | DT40 Tdp1-/- hTDP1 cells, no CPT, ATP luminescence, 48 h | Potency, µM (highest dose often 46.2 µM), inactives show at the top dose activity change, negative = growth inhibition, most hits filed as inhibitors | hit rate 15% among 420,000; note: potency is the fitted concentration of half-maximal effect; % is set by controls: 0 for no effect and ±100 for the full control effect; nearly all actives have a fitted effect of over 55% in size
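Luminescent ATP content (CellTiter-Glo) served as the growth readout. Knockout chicken DT40 cells expressing human TDP1 were exposed to compounds without camptothecin for a minimum 48 hr at 37 °C.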
DT40 TDP1 CPT: qHTS for Inhibitors of human tyrosyl-DNA phosphodiesterase 1 (TDP1): qHTS in cells in presence of CPT; hit rate 12% among 420,000; chicken DT40 Tdp1-/-;hTDP1 cells + 20 nM CPT, ATP luminescence, 48 h; Potency, µM (doses to about 46.2 µM), inactives show at the highest dose activity change, negative = growth inhibition, usual class: inhibitors; note: potency is the fitted concentration of half-maximal effect; % is set by controls: 0 for no effect and ±100 for the full control effect; nearly all actives have a fitted effect of over 55% in size
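Chicken DT40 Tdp1-/- cells stably complemented with human TDP1 were seeded at 400 cells/well in medium containing 20 nM camptothecin, exposed to pin-transferred compounds, and grown at 37 °C for at least 48 hr. Viability was read as ATP luminescence.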
IL-1B inflam inh: qHTS for Inhibitors of Inflammasome Signaling: IL-1-beta AlphaLISA Primary Screen; activity change, % at 57.5 µM; AID 743279, 2014; THP-1 LPS/ATP IL-1B secretion, AlphaLISA, 16 h; active compounds read low; hit rate 4.7% among 360,000; in the data active = activity change below about -50%; inconclusive = mostly about -30% to -49%; note: % is set by controls: 0 for no effect and ±100 for the full control effect
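THP-1 cells pretreated 1 hr with compounds (up to 57.5 uM final), then stimulated with LPS (250 ng/mL final) plus ATP (1.25 mM final); secreted IL-1B measured by AlphaLISA after 16 hr, decreased signal indicating inhibition.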
S-ASM inh: Inhibitors of Secretory Acid Sphingomyelinase (S-ASM): qHTS; Sphingomyelin phosphodiesterase (Homo sapiens), P17405; placental ASM, HMU-PC fluorogenic substrate, 60 min; Potency, µM (doses to about 57.5 µM), inactives show top-dose activity change, negative = inhibition, usual class: inhibitors; hit rate 0.006% among 340,000; AID 504937, 2011; note: potency is the fitted concentration of half-maximal effect
Target sequence (P17405 47-631 limits assumed): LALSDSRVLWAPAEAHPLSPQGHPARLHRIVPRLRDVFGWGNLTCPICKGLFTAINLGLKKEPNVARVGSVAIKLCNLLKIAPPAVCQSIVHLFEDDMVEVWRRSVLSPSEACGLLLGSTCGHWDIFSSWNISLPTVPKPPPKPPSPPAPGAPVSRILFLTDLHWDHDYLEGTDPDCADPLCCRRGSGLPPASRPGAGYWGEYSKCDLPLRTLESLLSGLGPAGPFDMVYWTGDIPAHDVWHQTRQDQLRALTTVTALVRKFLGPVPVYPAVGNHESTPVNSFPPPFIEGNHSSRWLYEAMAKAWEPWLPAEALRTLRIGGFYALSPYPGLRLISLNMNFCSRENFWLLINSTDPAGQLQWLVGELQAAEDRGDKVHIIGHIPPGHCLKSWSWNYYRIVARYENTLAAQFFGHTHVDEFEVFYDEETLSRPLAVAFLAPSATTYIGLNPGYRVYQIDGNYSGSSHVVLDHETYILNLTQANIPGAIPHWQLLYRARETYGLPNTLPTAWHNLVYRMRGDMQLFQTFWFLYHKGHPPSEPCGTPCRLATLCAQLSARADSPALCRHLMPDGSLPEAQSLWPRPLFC
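Human placenta-derived ASM enzyme was preincubated with compound for 10 minutes at room temperature, then given fluorogenic substrate HMU-PC0 (9 uM final) for 60 minutes at 37 °C; a pH 10 stop preceded fluorescence reading at Ex 386/Em 447 nm.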
HepG2 viability: qHTS for Inhibitors of TGF-b: Cytotox Counterscreen | HepG2 CAGA-GFP viability, ATP luminescence, 18 h | Potency, µM (titrated, usually from 46.1 µM), for the others: top-dose activity change, negative = cytotoxicity, actives largely listed as cytotoxic | hit rate 0.76% among 410,000; note: potency is the fitted concentration of half-maximal effect
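CellTiter-Glo luminescence gave cytotoxicity after 18 hours at 37 degrees C. The cells were HepG2 CAGA-GFP in 1% FBS DMEM, stimulated with 500 pg/mL TGF-beta after compound addition. %Activity was normalised to no-cell wells (complete cell-killing) and DMSO (no toxicity), and curves were fitted and classified.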
TGFb inhibitor: qHTS for Inhibitors of TGF-b. HepG2 CAGA-GFP TGF-b/SMAD3 reporter, GFP fluorescence, 18 h; TGF-beta stimulated, 500 pg/mL final. Potency, µM (series often up to 46.1 µM), inactives show at the highest dose activity, negative = inhibition, usual class: inhibitors. hit rate 1.2% among 410,000; note: potency is the fitted concentration of half-maximal effect; % is set by controls: 0 for no effect and ±100 for the full control effect; nearly all actives have a fitted effect of over 65% in size
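Using HEPG2 CAGA-GFP reporter cells at 1000 cells/well, we pinned test compounds, stimulated with recombinant TGF-beta (500 pg/mL final) and measured total well GFP after 18 h.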
An asterisk follows results filed as active; ? = inconclusive; nt = not tested or not shown; [ ] = another dose, or the depositor's remark. Only some compounds are listed: those with a hit (about 19% of all), similar ones and a draw of the others. Unless noted, calls come from the whole dose curve; as a rule, active = well fitted curve in the direction sought with a large enough effect; inconclusive = small, poorly fitted or top-dose-only effect, or another doubt; inactive = no such curve, though single readings can be large; an effect the other way counts as inactive or inconclusive.

SMILES | DT40 TDP1 no CPT | DT40 TDP1 CPT | IL-1B inflam inh | S-ASM inh | HepG2 viability | TGFb inhibitor
CCSc1oc(-c2ccc(F)cc2)nc1S(=O)(=O)c1ccc(C)cc1 | 16µM* | -102% | nt | nt | -7% | -27%
Cc1ccc(S(=O)(=O)Nc2cccc(C(=O)N3CCOCC3)c2)c(C)c1NS(C)(=O)=O | 2% | 9% | 26 | 0% | 3% | -1%
CCOc1ccccc1CC1C(=O)Nc2ccc(Br)cc21 (stereo not given) | ? | ? | nt | nt | -38% | ?
Cc1cc(C(=O)N2CCN(c3ccc([N+](=O)[O-])cc3)CC2)n[nH]1 | 2.6µM* | 3.3µM* | -11 | 3% | -4% | 1%
COc1ccc(NC(=O)N(C)C[C@H]2OCc3cnnn3CCCC(=O)N([C@@H](C)CO)C[C@H]2C)c(OC)c1 | -28% | -5% | 21 | nt | 7% | 0%
CC(CCc1ccc2c(c1)OCO2)NN (stereo not given) | 2% | 14% | nt | nt | nt | nt
CCCNC(=O)C1(C)CCN(C(=O)COCc2ccccc2)C1 (stereo not given) | 0% | -4% | -56* | nt | -9% | -7%
CCc1nc2c(OCc3ccc(C(=O)N(C)C)cc3)cccn2c1N(C)C(=O)Nc1ccccc1OC | ? | ? | -5 | nt | 2% | 6%
CCOC(=O)c1c(C)oc2nc(C)nc(NCCc3ccc(OCC)cc3)c12 | 5.2µM* | 6.5µM* | nt | nt | -22% | ?
CCC(=O)c1ccc2c(c1)N(CCCN(C)C)c1ccccc1S2 | 21µM* | ? | ? | -7% | 16µM* | ?
Cc1[nH]c2c(C)cccc2c1CCNC(=O)c1cc2ccccc2oc1=O | nt | nt | nt | nt | -13% | -2%
Cc1ccc(NC(=O)C(Cc2ccccc2)n2cccc2)cc1 (stereo not given) | 23µM* | ? | ? | -1% | -9% | -22%
COc1cccc(-c2nc(N3CC(C)CC(C)C3)c3ccccc3n2)c1O (stereo not given) | ? | ? | 20 | -29% | 7% | -1%
Cc1ccc2[nH]c3c(c2c1)CCc1cn[nH]c1-3 | 23µM* | ? | -13 | -9% | -27% | -22%
O=C(Nc1ccc(CN2CCOCC2)cc1)c1cc(Br)ccc1Cl | ? | -28% | -51* | 6% | -1% | -9%
O=C(NNC(=S)NC(=O)c1ccccc1)c1cccc([N+](=O)[O-])c1 | ? | ? | 36 | 7% | -21% | -23%
Cc1ccc(S(=O)(=O)N(C)C[C@H]2Oc3ncc(-c4ccccc4)cc3C(=O)N([C@@H](C)CO)C[C@@H]2C)cc1 | 13µM* | ? | -28 | nt | -28% | -1%
COc1cccc(-c2cc(NC=O)c3ncc(-c4cc(OC)c(OC)c(OC)c4)n3c2)c1 | 0.58µM* | 0.52µM* | 106 | nt | -9% | ?
O=C(CSc1nc2ccccc2c(=O)[nH]1)N1CCN(c2ccccc2F)CC1 | 18µM* | ? | 26 | -3% | -77% | 17%
COc1ccccc1Cn1c(=O)c2ccccc2n2c(Sc3ncnc4sccc34)nnc12 | 21µM* | 21µM* | -85* | -2% | -4% | 2%
CCOC(=O)c1c(NC(=O)c2ccc(S(=O)(=O)N(CCOC)CCOC)cc2)sc2c1CC(C)(C)NC2(C)C | ? | ? | nt | nt | -61% | 11µM*
Cc1ccc(S(=O)(=O)NC(C)(C)CSc2nnc(Nc3ccccc3)s2)cc1 | ? | 23µM* | -8 | -14% | -27% | ?
C1=Cc2ccccc2/C1=C\c1cccc(/C=C2\C=Cc3ccccc32)c1 | ? | ? | nt | nt | -97% | ?
COc1cccc(-c2cnc3c(NC(C)=O)cc(-c4cccc(C(=O)NCCO)c4)cn23)c1 | ? | 16µM* | -10 | nt | -15% | 7%
CCOc1ccc(NC(=S)Nc2ccc3nsnc3c2)cc1 | 8.2µM* | 5.8µM* | 3 | -2% | -22% | 0%
SMILES | DT40 TDP1 no CPT | DT40 TDP1 CPT | IL-1B inflam inh | S-ASM inh | HepG2 viability | TGFb inhibitor
COC(=O)C1(C(=O)OC)Cc2ccccc2N(S(=O)(=O)c2ccc(C)cc2)C1CC(C)=O (stereo not given) | ? | ? | 27 | nt | nt | nt
Cn1c(SCC(=O)N2c3ccccc3Sc3ccccc32)nc2ccccc21 | ? | ? | ? | -8% | 12% | -9%
O=C(NC1CCCC1)c1cnn2c(C(F)(F)F)cc(-c3ccc4c(c3)OCO4)nc12 | 16µM* | 7.3µM* | 15 | 100% | -10% | -15%
C[C@H](NC(=O)c1nc[nH]c1C(=O)NCc1ccc(CNC(=O)OC(C)(C)C)cc1)C(=O)OC(C)(C)C | 16µM* | 18µM* | -10 | -1% | 0% | -10%
CCc1ccccc1N(CC)C(=O)c1cc2c(s1)-c1ccccc1OC2 | nt | nt | nt | nt | -33% | ?
CC(CNC(=O)CCn1ccc2cc(S(=O)(=O)N3CCCC3)ccc21)c1ccccc1 (stereo not given) | -25% | ? | 1 | 1% | -3% | -17%
O=C(/C=C/c1ccccc1Cl)N(Cc1cccs1)C1CCS(=O)(=O)C1 (stereo not given) | ? | ? | -23 | -6% | 4% | -14%
COc1cc(=O)n2c(c1C(=O)NCc1nonc1C)CCN(C(=O)c1cccc(C)c1C)CC2 | -23% | 4% | nt | nt | nt | nt
CCN1CCN(C(=O)c2cnn(-c3ccc(F)cc3)c2-n2cccc2)CC1 | nt | nt | nt | nt | 3% | 6%
COc1ccc(OC)c(NC(=O)CCc2c(C)nc3c(-c4ccccc4)c(C)nn3c2C)c1 | 21µM* | ? | nt | nt | -10% | ?
Cc1c[nH]c2cccc(OCC(O)CNC(C)(C)C)c12 (stereo not given) | -6% | 5% | -7 | 1% | -5% | 17%
CCCCCn1c(=O)[nH]c2cc(C(=O)NCCCN(C)Cc3ccccc3)ccc2c1=O | -27% | -30% | -21 | 44% | -24% | 21%
O=C(NNC(=O)c1ccccc1C(F)(F)F)c1csc(N2CCOCC2)n1 | 1% | 4% | ? | -2% | 12% | 5%
COc1cc2oc(=O)c(CC(=O)NCCc3ccccc3F)c(C)c2cc1OC | -16% | 1% | nt | nt | -2% | ?

Screening data: PubChem BioAssay, National Center for Advancing Translational Sciences (NCATS)
